CYP2C9 act: activators of human CYP2C9. activation factor at 5 µM. recombinant CYP2C9, luciferin-H conversion, luminescence; stronger effect = higher value; factor 1 = untreated enzyme, 0 = blocked. AID 1024. P11712. 96,000 tested, 1.4% active;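 active = activation factor of 2 or more for CYP2C9 at a 5 µM dose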
Target sequence (P11712 whole entry, looked up): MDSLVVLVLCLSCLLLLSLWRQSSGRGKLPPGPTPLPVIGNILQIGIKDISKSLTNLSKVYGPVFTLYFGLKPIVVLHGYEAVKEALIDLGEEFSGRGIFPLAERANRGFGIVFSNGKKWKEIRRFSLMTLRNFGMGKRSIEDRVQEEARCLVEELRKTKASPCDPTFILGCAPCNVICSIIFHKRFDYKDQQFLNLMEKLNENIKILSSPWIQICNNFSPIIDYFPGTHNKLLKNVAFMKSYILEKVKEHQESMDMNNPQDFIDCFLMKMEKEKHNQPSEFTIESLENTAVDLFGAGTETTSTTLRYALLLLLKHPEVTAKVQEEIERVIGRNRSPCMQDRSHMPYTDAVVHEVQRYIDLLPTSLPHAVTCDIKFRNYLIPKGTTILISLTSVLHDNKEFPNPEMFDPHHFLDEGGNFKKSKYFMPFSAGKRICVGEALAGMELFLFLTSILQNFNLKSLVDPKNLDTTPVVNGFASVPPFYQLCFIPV
CYP2C19 activ: activators of human cytochrome P450 2C19; recombinant CYP2C19, luciferin-H EGE luminescence; stronger effect = higher value; 0 = fully inhibited enzyme, 1 = untreated enzyme; P33261; 96,000 tested, under 10 active; activation factor at 5 µM; AID 1025;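 active = activation factor of at least 2 at 5 µM in the primary screen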
CYP2C9 inhib: blocks human cytochrome P450 2C9. inhibition, % at 5 µM. 96,000 tested, 20% active. CYP2C9 Supersomes, luciferin-H conversion, luminescence. AID 777. P11712;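 active = blocking of liver enzyme CYP2C9 beyond about 50% at 5 µM, limit read from the data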
EphB4 antag: antagonists of human EphB4-ephrin-B2 interaction; EphB4 LBD / TNYL-RAW-Alexa532 peptide, fluorescence polarization; inhibition, % at 7 µM; 97,000 tested, 0.15% active; AID 720;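 active = inhibition above the screen-wide mean inhibition plus 3 SD, cut at about 15% in these data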
CYP2C19 inh: inhibitors of human CYP2C19 | CYP2C19 Supersomes, luciferin-H EGE luminescence, 30 min | inhibition, % at 5 µM | 96,000 tested, 21% active | P33261;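 active = CYP2C19 inhibition above a set limit at 5 µM in the primary screen, cut at about 50% in these data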
Hits are given with their value; . = inactive; / = not tested or not shown. Shown are actives, neighbours in structure and some others; about 27% of the full set was active somewhere.

SMILES	CYP2C9 act	CYP2C19 activ	CYP2C9 inhib	EphB4 antag	CYP2C19 inh
CCOC(=O)C1=C(C)NC(SCC(N)=O)=C(C#N)C1c1cccs1 (stereo not given)	.	.	51.5	.	51.7
COc1ccccc1C(CC(=O)Nc1nccs1)c1ccco1 (stereo not given)	.	.	55	.	64
CCOC(=O)CCP(=O)(O)C(C)(O)c1ccccc1 (stereo not given)	.	.	.	.	.
COc1ccc(NC(=O)CSc2nc3c(cc2C#N)CN(C)CC3)cc1	.	.	66	/	.
O=C(CN(C(=O)CCC(=O)Nc1nccs1)c1ccc(F)cc1)NCc1ccco1	.	.	.	.	65
CC(=O)N1CCc2cc(S(=O)(=O)NC(C(=O)NCc3ccccc3)C(C)C)ccc21 (stereo not given)	.	.	.	.	.
CCOc1ccc2nc3sc(C(=O)N4CCN(C)CC4)c(N)c3cc2c1	.	.	.	.	.
CCOc1ccccc1N1CCN(C(=O)c2c(C)noc2C)CC1	.	.	.	.	.
CC12CCC(C(=O)Nc3ccccc3Br)(C/C1=N\O)C2(C)C (stereo not given)	.	.	.	.	.
Cc1c(NC(=O)C2CC(c3c(F)cccc3Cl)=NO2)c(=O)n(-c2ccccc2)n1C (stereo not given)	.	.	.	.	.
CCOC(=O)c1cnn(-c2ccccc2)c1-n1cccc1C(=O)C(=O)Nc1ccccc1C(F)(F)F	.	.	65.4	.	53.9
CCOC(=O)c1ccc(N2C(=O)C(O)=C(C(C)=O)C2c2ccc(O)c(OC)c2)cc1 (stereo not given)	.	.	81.4	/	.
COc1ccc(C(=O)n2nc(C)cc2Nc2ccccc2)cc1	.	.	75.1	.	.
O=S(=O)(c1ccccc1)c1cccc(S(=O)(=O)N2CCCCC2)c1	.	.	.	.	87.3
Cc1cccc(C(=O)NNC2=C(C(=O)C(F)(F)F)CCC2)c1O	.	.	94	.	.
CCc1nc(N)c(C#N)c(-c2cccc3ccccc23)c1C	/	/	/	.	/
O=C(c1ccc(Br)o1)N1CCN(C/C=C/c2ccccc2)CC1	.	.	63	.	65
O=C(NCc1nnc(SCC(=O)N2CCCCCC2)o1)c1ccco1	.	.	.	.	.
CC(C)(C)C(=O)Oc1cc(N)n(S(=O)(=O)c2ccccc2)n1	.	.	.	/	.
O=C(c1ccc(-n2cccc2)cc1)N1CCN(Cc2ccccc2)CC1	.	.	.	.	.
COc1cccc(NC(=O)Cn2c(=O)oc3ccccc32)c1	.	.	.	.	68
Cn1nc(-c2ccc(OCC(=O)Nc3cccnc3)cc2)c2ccccc2c1=O	.	.	70.9	.	.
O=c1oc(-c2cccs2)nc2scc(-c3cccs3)c12	.	.	.	.	.
CCN(CC)CC(=O)N(CC(=O)Nc1c(C)cc(C)cc1C)C1CCCCC1	.	.	.	/	.
CCS(=O)(=O)c1ccc(C(=O)Nc2ccccc2)c(Cl)c1Cl	.	.	.	.	.
SMILES	CYP2C9 act	CYP2C19 activ	CYP2C9 inhib	EphB4 antag	CYP2C19 inh
CC(C(=O)N1c2ccc(F)cc2CCC1C)N1C(=O)c2ccccc2C1=O (stereo not given)	.	.	.	.	69
N#Cc1nc(Cc2cccc3ccccc23)oc1NCc1ccc(F)cc1	.	.	89.9	.	51.5
S=c1[nH]nc(CSc2nc3ccccc3s2)o1	.	.	.	.	.
Cc1cc2ccccn2c1C(=O)c1nc(N2CCOCC2)ncc1Cl	.	.	.	.	.
CC(C)Oc1ccc(C(CC(=O)O)NC(=O)c2cccs2)cc1 (stereo not given)	.	.	54.7	.	.
O=C(CN1CC(c2ccccc2)CC1=O)OCc1ccccc1F (stereo not given)	.	.	56	.	88
CCOc1ccccc1C1C2C(=O)N(c3ccccc3)C(=O)C2ON1c1ccccc1 (stereo not given)	.	.	51	.	.
CCCCn1c(SCC(=O)c2ccc(OC)c(OC)c2)nc2cc(S(N)(=O)=O)ccc21	.	.	.	.	.
O=C(NCc1ccccc1)C1CCCN1S(=O)(=O)c1cccc2cccnc12 (stereo not given)	.	.	.	.	.
Cc1c(N/C=C/C(=O)c2cccs2)c(=O)n(-c2ccccc2)n1C	.	.	.	.	.
COc1ccc(N2C3=C(CC4=C2CC(C)(C)CC4=O)C(=O)CC(C)(C)C3)cc1	.	.	.	.	.
Cc1c(NC(=O)c2cc(-c3ccco3)on2)c(=O)n(-c2ccccc2)n1C	.	.	.	.	.
CCc1ccccc1-n1c(-c2ccncc2)n[nH]c1=S	.	.	68	/	68
O=C(CSc1nnc(-c2ccncc2)n1Cc1ccccc1)Nc1nccs1	.	.	54	.	75
COc1cc(OC)c(CN2CCN(c3ccc(F)cc3)CC2)cc1Br	.	.	.	/	77.5
Cn1nnnc1SCC(=O)N1CCN(c2ccccc2)CC1	.	.	.	.	.
